Screening data deposited in PubChem BioAssay by National Center for Advancing Translational Sciences (NCATS).
Hits are enriched below; roughly 12% of the tested compounds scored in any of these assays.
Shiga toxin inh: A qHTS for Small Molecule Inhibitors of Shiga Toxin. Vero cells, Shiga toxin protein synthesis inhibition reporter. 9.2% of 290,000 active. AID 2315, 2010. inhibition, % at 38.7 µM; in the data active = inhibition mostly above about 28%, no sharp cut-off; inactive = mostly below about 43%; also: 0% is about no effect
LASV entry inh: qHTS for Inhibitors of binding or entry into cells for Lassa Virus; Potency, µM (top dose mostly 37.9 µM), for the others: at the highest dose activity change, negative = inhibition, hits mostly inhibitors; 1.2% of 300,000 active; Lassa virus pseudotype entry inhibition, cell reporter; AID 540256, 2011; calls by dose curve; tested in HEK293 cells; also: potency is read from the fitted curve at half-maximal effect; % is scaled to controls: 0 for no effect and ±100 for the full control effect; nearly all actives have a fitted effect of over 50% in size
Marburg entry inh: qHTS for inhibitors of binding or entry into cells for Marburg Virus. Marburg virus pseudotyped entry inhibition, cell reporter. Potency, µM (series often up to 37.8 µM), for inactives: at the highest dose activity change, negative = inhibition, hits mostly inhibitors. 1.8% of 300,000 active. AID 540276, 2011; calls by dose curve; tested in HEK293 cells; also: potency is read from the fitted curve at half-maximal effect; % is scaled to controls: 0 for no effect and ±100 for the full control effect
CHX counter: Cycloheximide Counterscreen for Small Molecule Inhibitors of Shiga Toxin | cell reporter, cycloheximide protein synthesis inhibition counterscreen | max response, % | 12% of 300,000 active; in the data active = max response mostly above about 13%, no sharp cut-off; inactive = mostly below about 14%; also: read at 38.3 µM for the half of the compounds with a filed dose; 0% is about no effect
Active calls of the source: *; ? = inconclusive; / = no result shown; + = active, no number; [ ] = another dose, or the depositor's remark.

SMILES	Shiga toxin inh	LASV entry inh	Marburg entry inh	CHX counter
C/C(=N\NC(=O)c1nn(C)cc1Br)c1ccc(NC(=O)c2ccncc2)cc1	105*	?	?	59*
CCCn1cnc2cc(NCc3cccc(OC)c3)ccc21	35*	-6%	2%	24*
CCc1ccc2nc(N(CCN(C)C)C(=O)c3ccc4ccccc4c3)sc2c1	11	/	/	21
O=C(O)C(Cc1ccccc1)N=C(NS(=O)(=O)c1ccccc1)c1ccccc1 (centres undefined)	/	5%[46.1 µM]	1%[46.1 µM]	/
Clc1ccc(-c2nn3c(-c4ccccc4)nnc3s2)cc1	11	17%	?	7
COc1ccc(NC(=O)c2cn(CC(C)C)c(=O)c3cc(OC)c(OC)cc23)cc1Cl	/	-7%[46.1 µM]	?	/
CCC(CC)C(=O)Nc1nnc(SCc2cc(=O)n3cccc(C)c3n2)s1	/	-12%[46.1 µM]	/	/
CCCCCCCCOC(=O)C1=C(C)Nc2nnnn2C1c1cccs1 (centres undefined)	-5	?	?	-4
CCc1ccc(NC(=O)c2ccc(NC(=O)C3CCCO3)cc2)cc1 (centres undefined)	56*	3%	?	14*
Cc1ccccc1C(=O)Nc1cccc(N)c1	31*	9%	-5%[46.1 µM]	18*
CCOC(=O)CCN1C(=O)[C@@H]2[C@H]3[C@H](O)[C@H](O)CC(=NO[C@@H]4O[C@H](COC(C)=O)[C@@H](OC(C)=O)[C@H](OC(C)=O)[C@@H]4OC(C)=O)[C@H]3CC[C@H]2C1=O	/	/	-6%[14.2 µM]	/
Cc1ccccc1COc1ccc(/C=N/NC(=O)c2nnn(-c3nonc3N)c2CN2CCC(C)CC2)cc1	24	/	/	21*
CC(Cc1cccs1)NC(=S)Nc1ccc(Cl)cc1 (centres undefined)	45*	-4%	?	21*
O=C1/C(=C/c2ccc(C(=O)O)cc2)CCC/C1=C\c1ccc(C(=O)O)cc1	-1	5%	-12%	-3
COC(=O)Cc1csc(Nc2ccc(Cl)cc2)n1	36	19%	?	22*
COc1ccc(S(=O)(=O)N2CCOC2CNC(=O)C(=O)NCCN2CCOCC2)cc1 (centres undefined)	21	-6%	12%	-3
COc1ccc(C(=O)NC2CCCc3c2cnn3-c2cccc(C)c2C)o1 (centres undefined)	-11	/	/	15
CC(C)(C)c1ccc(C(=O)NNC(=O)c2ccccc2Br)cc1	31	-12%	-22%	31*
O=C(N/N=C/c1ccc2c(c1)OCO2)C(=O)Nc1ccccc1Cl	23	/	/	-2
COc1ccc(CCn2c(S)nc3ccccc3c2=O)cc1	41*	/	/	30*
CN(Cc1nc2ccccc2n1C)S(=O)(=O)c1ccc(F)cc1	26	11%	?	16*
CCOC(=O)c1cc2c(nc1N)CC(C)(CC)OC2 (centres undefined)	116*	?	16%	49*
O=C(CSc1ccccc1F)NC(=O)NCc1ccco1	-3	13%[46.1 µM]	2%[46.1 µM]	4
O=C(Nc1cccc(F)c1)c1ccco1	42*	2%[46.1 µM]	15%[46.1 µM]	29*
O=C(COc1ccc(Cl)cc1Br)NC(=O)NC1CCCC1	/	10%	9%	/
SMILES	Shiga toxin inh	LASV entry inh	Marburg entry inh	CHX counter
Cc1cccc(C2(c3cccc(C)c3)CC2C(=O)Nc2ccc([N+](=O)[O-])cc2O)c1 (centres undefined)	-2	?	13µM*	1
C=CCc1ccc(OCCCCOc2ccc(C(=O)O)cc2)c(OC)c1	-17	-4%	19%[46.1 µM]	-6
CCc1ccc(NC(=O)CSc2nc(=O)n(Cc3cccnc3)c3c2CCC3)cc1	/	-26%[46.1 µM]	/	/
COC(=O)C1=C[C@@H](C(=O)OC)[C@@H]2C3=C(C(=O)C2(C)C)[C@H](C)n2c(=O)n(C)c(=O)n2[C@@H]3C1	28	/	/	12
CCc1nc2oc3ccc(C)cc3c(=O)c2cc1C(=O)OC	30*	?	19%	24*
CCC(=O)Nc1ccc(Cl)c(NC(=S)NC(=O)c2cc3ccccc3o2)c1	72*	-13%	-8%	52*
COc1cccc(-n2cc3c(=O)n(C)c(=O)n(C)c3c2)c1	88	?	?	24*
COc1ccc(O)c(/C=C(\C#N)C(=O)Nc2ccccn2)c1	53*	/	/	26*
CC1(C)CC(=O)c2cc(OCC(=O)NCCCN3CCN(c4ccc(F)cc4)CC3)ccc2O1	-12	?	23µM*	-2
CCOc1ccc(CCNC(=O)c2cc3c(=O)oc4ccc(C)cc4c3s2)cc1OCC	/	9%[46.1 µM]	13%[46.1 µM]	/
O=C(CN1CCOCC1)N/N=C/c1ccc(C(=O)O)cc1	85*	/	/	53*
CCn1c(SCC(=O)Nc2ccccc2F)nnc1-c1cnccn1	8	/	/	10
CC1CCN(c2ccc(C(=O)NCc3ccco3)cc2[N+](=O)[O-])CC1	54*	6.5µM*	?	22*
Cc1ccc(CN(C)C(=O)c2ccc3c(c2)NC(=O)CS3)o1	-8	/	/	-6
COc1ccc(NC(=O)C2CCCN(S(=O)(=O)c3ccc4c(c3)CCCN4C(C)=O)C2)cc1Cl (centres undefined)	33	?	-10%[46.1 µM]	1
Cc1ccc(NC(=O)CCC(=O)Nc2ccc(C)cc2)cc1	-14	3%	2%	6
CCOC(=O)c1ccccc1NS(=O)(=O)c1ccc(OCC)cc1	9	2.6µM*	?	15
Cc1c(C(=O)Nc2cccc(Cl)c2)c2ccccn2c1CCc1ccncc1	37*	?	?	12
Cc1ccc(Nc2nc(CSc3nnc(-c4cccs4)o3)cs2)cc1	74*	10%	0%	48*
O=C1CCC(=O)N1OCCCCOc1ccccc1	13	0%	?	12*
CCCc1cc2c(=O)c(-c3ccccn3)coc2cc1OC	90*	?	0%	44*
COc1ccc(NC(=O)c2[nH]c(C)c(C(C)=O)c2C)cc1	79*	9%	?	42*
Cc1ccc(S(=O)(=O)N2CCN(CN3C(=O)CC4(CCCC4)C3=O)CC2)cc1	/	-9%[46.1 µM]	14%	/
CCN(CC)C(=O)CSC1=C(C#N)C(c2cccs2)C=C(C)N1 (centres undefined)	3	?	7.9µM*	12
Cc1ccc(C2c3[nH]c4ccccc4c3CCN2C(=O)CSc2ccccc2)cc1 (centres undefined)	/	10µM*	/	/
SMILES	Shiga toxin inh	LASV entry inh	Marburg entry inh	CHX counter
O=C(COC(=O)C1CCC(N2C(=O)C3C4CCC(C4)C3C2=O)CC1)c1ccc(F)cc1 (centres undefined)	17	2%[46.1 µM]	2%[46.1 µM]	-6
O=C(Nc1ccc(CN2CCOCC2)cc1)c1cccc(F)c1	81*	?	?	52*
Cc1nc(NC(=O)CSc2nnc(-c3ccc4c(c3)OCO4)o2)c(Cl)cc1Cl	+	9%	5%	19*
O=C(COC(=O)c1cncc(Br)c1)Nc1ccc2c(c1)OCO2	8	8%	1%[46.1 µM]	0
Fc1ccc(NCc2nc3ccccc3n2CCOc2ccccc2Cl)cc1	/	3%[46.1 µM]	?	/
Nc1nc(-c2cccnc2)nn1C(=O)c1ccc(F)cc1	10	-14%[46.1 µM]	-1%[46.1 µM]	-1
CCC(CO)Nc1ncnc2c1cnn2-c1ccc(OC)cc1 (centres undefined)	53*	/	/	37*
O=C(c1ccco1)N1CCN(C(c2ccc(Cl)cc2)c2nnnn2Cc2ccccc2)CC1 (centres undefined)	15	-21%	-8%	13*
O=S(=O)(O)c1cccc2cccnc12	-4	/	/	11
COc1ccc(NC(=O)c2ccccc2NC(=O)C2CC=CCC2C(=O)O)cc1 (centres undefined)	88*	/	/	41*
Cc1cc(C(=O)COC(=O)CC2Sc3ccccc3NC2=O)c(C)n1-c1ccc(Br)cc1 (centres undefined)	42	?	?	26
O=C(CCc1ccccc1)NNC(=O)Cc1ccccc1	16	4%	4%	-4
O=C(Cc1ccc(-c2ccccc2)cc1)NCCN1CCOCC1	19	-4%	13%[46.1 µM]	-3
